PubChem BioAssay (NCI)
About 83,000 compounds went through this panel and 20% of them were active in at least one assay; those are over-represented in the sample as a whole.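 Treatment: one concentration, 48 hours, 96-well format. Scoring: percent growth, with anything below 10 considered active.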 Calls of active or inactive are those of the source.

Tests used:
Assay in all cases: NCI-60 one-dose screen, 48 h (100 = growth as untreated, 0 = no growth, -100 = all killed)
Conditions in all cases: 10 µM unless noted
[1] = system: HCT-15 colon
[2] = system: HT29 colon
[3] = system: SNB-75 CNS
[4] = system: SNB-19 CNS
[5] = system: U251 CNS
[6] = system: PC-3 prostate
[7] = system: SK-MEL-5 melanoma
[8] = system: UACC-62 melanoma
[9] = system: LOX IMVI melanoma
[10] = system: SK-MEL-28 melanoma

Measured: growth

O=C(NNc1nc2cc(F)ccc2n2cncc12)c1cnccn1
inactive: [1] 27.9% | [2] 33.1% | [3] 75.1% | [4] 33.7% | [5] 29.8% | [6] 44.6% | [8] 17.5% | [9] 13.7% | [10] 26%
active: [7] -11.6%

O=C1c2c(O)cc(O)cc2O[C@@H](c2ccc(O)cc2)[C@@H]1c1c(O)cc(O)c2c(=O)cc(-c3ccc(O)c(O)c3)oc12
inactive: [1] 101% | [2] 101% | [3] 82.6% | [4] 112% | [5] 110% | [6] 96.1% | [7] 99.6% | [8] 89.5% | [9] 88.9% | [10] 99.1%

CC(=O)NC(C)(C)C(=O)N[C@@H](C)C(=O)NC(C)(C)C(=O)N[C@@H](C)C(=O)NC(C)(C)C(=O)N[C@@H](C)C(=O)N[C@@H](CCC(N)=O)C(=O)NC(C)(C)C(=O)N[C@H](C(=O)NC(C)(C)C(=O)NCC(=O)N[C@@H](CC(C)C)C(=O)NC(C)(C)C(=O)N1CCC[C@H]1C(=O)N[C@H](C(=O)NC(C)(C)C(=O)NC(C)(C)C(=O)N[C@@H](CCC(N)=O)C(=O)N[C@@H](CCC(N)=O)C(=O)N[C@H](CO)CC1CCCCC1)C(C)C)C(C)C
active: [7] -33.6% [5 µM] | [8] 2.45% [5 µM] | [10] -17.1% [5 µM]
inactive: [1] 79.2% [5 µM] | [2] 14.1% [5 µM] | [3] 19.7% [5 µM] | [4] 43.8% [5 µM] | [5] 38.5% [5 µM] | [6] 29.8% [5 µM] | [9] 27.1% [5 µM]

Cc1cc(=O)n2nc(-c3c[nH]c4ccccc34)sc2n1
inactive: [1] 93.5% | [2] 107% | [3] 99.8% | [4] 97.3% | [5] 94.2% | [6] 98.3% | [7] 98.5% | [8] 92% | [9] 95.7% | [10] 96.5%

CS(=O)c1nccc(-c2c(-c3ccc(F)c(OCc4ccccc4)c3)nc3sccn23)n1 (stereo not given)
inactive: [1] 74.8% | [2] 89.5% | [3] 95.4% | [4] 93.3% | [5] 105% | [6] 54.1% | [7] 100% | [8] 93.6% | [9] 81.7% | [10] 55.5%

Cc1cn(-c2cc(NC(=O)c3cncc(C#Cc4cnc5ccc(O[C@H]6CCOC6)nn45)c3)cc(C(F)(F)F)c2)cn1
inactive: [1] 82.8% | [2] 69% | [3] 92.9% | [4] 117% | [5] 105% | [6] 96.5% | [7] 70.6% | [8] 70.6% | [9] 62.6% | [10] 76.3%

Cn1c(SC(C(=O)Nc2ccc(F)cc2)c2ccccc2)nc2ccccc2c1=O (stereo not given)
inactive: [1] 102% | [2] 107% | [3] 91.3% | [4] 98.9% | [5] 103% | [6] 95.8% | [7] 104% | [8] 95.2% | [9] 102% | [10] 114%

CS(=O)(=O)c1ccc2c(c1)c1c(n2Cc2ccc(Cl)cc2)CCCC1
inactive: [1] 54.9% | [2] 75.5% | [3] 75.4% | [4] 72.3% | [5] 68.1% | [6] 51.9% | [7] 82.4% | [8] 43.2% | [9] 81.5% | [10] 87.2%

O=c1c2c(O)cccc2oc2c3c(cc(O)c12)O[C@H]1OC=C[C@@H]31
inactive: [1] 87.8% | [2] 88.9% | [3] 85.7% | [4] 96.8% | [5] 92.9% | [6] 90.1% | [7] 81.1% | [8] 81% | [9] 87.4% | [10] 108%

NC(N)=NS(=O)(=O)c1ccc(N=NC2C(=O)NN(c3ccccc3)C2=O)cc1 (stereo not given)
inactive: [1] 101% | [2] 112% | [3] 84.1% | [4] 98.9% | [5] 103% | [6] 95.2% | [7] 98.9% | [8] 96.1% | [9] 96.6% | [10] 111%

Cn1cc(-c2nnc(N)nc2-c2cn(C)c3ccc(F)cc23)c2cc(F)ccc21
inactive: [1] 91.8% | [2] 63.3% | [3] 64.4% | [4] 91% | [5] 83.2% | [6] 95.2% | [7] 91% | [8] 94.6% | [9] 98.4% | [10] 103%

CN1C(=O)/C(=C/C=C/c2ccco2)SC1=S
inactive: [1] 63.5% | [2] 90.9% | [3] 92.6% | [4] 88.5% | [5] 66.8% | [6] 80% | [7] 40% | [8] 77.2% | [9] 75.5% | [10] 83.9%

C#C[C@]1(O)CC[C@H]2[C@@H]3CC=C4c5sc(-c6cccc(F)c6)nc5CC[C@]4(C)[C@H]3CC[C@@]21C
inactive: [1] 53.5% | [2] 78.4% | [3] 70% | [4] 87.3% | [5] 75% | [6] 68.7% | [7] 96.4% | [8] 74.9% | [9] 80.8% | [10] 81.1%

C#CCOc1ccccc1C(Nc1ccccc1)c1nnnn1C1CCCCC1 (stereo not given)
inactive: [1] 95.5% | [2] 105% | [3] 102% | [4] 94.7% | [5] 99.9% | [6] 92.6% | [7] 99.6% | [8] 63.3% | [9] 95.4% | [10] 101%

CN1CCN(Cc2ccc(NC(=O)c3cncc(C#Cc4[nH]nc5ncncc45)c3)cc2C(F)(F)F)CC1
inactive: [1] 65.4% | [2] 25.8% | [3] 78.2% | [4] 97.3% | [5] 76.8% | [6] 81.3% | [7] 71.2% | [8] 39.6% | [9] 13% | [10] 37.7%

O=S(=O)(NC1CC2CCC1C2)c1ccc2c(c1)C(=NO)c1cc(S(=O)(=O)NC3CC4CCC3C4)ccc1-2 (stereo not given)
active: [5] -64.2% | [9] -90.5%
inactive: [1] 31.2% | [2] 22.3% | [3] 37.2% | [4] 63.3% | [6] 59.2% | [7] 93% | [8] 71% | [10] 92.3%

CN1C(=O)N(C)C2C1NN=c1s/c(=C\c3ccccn3)c(=O)n12 (stereo not given)
inactive: [1] 79.4% | [2] 102% | [3] 93% | [4] 96.8% | [5] 101% | [6] 94.8% | [7] 102% | [8] 90.6% | [9] 100% | [10] 107%

Cn1cc2c(c1)-c1c(sc3nc(-c4ccc(NC(=O)Nc5cc(C(C)(C)C)on5)cc4)cn13)CC2
active: [3] -1.5%
inactive: [1] 12.2% | [2] 21.9% | [4] 46.7% | [5] 24.3% | [6] 38.7% | [7] 63.1% | [8] 87.7% | [9] 16.9% | [10] 54.2%

O=C(O)c1ccc(-n2cc(CNc3ccc(Cl)cc3)c(-c3ccc(F)cc3)n2)cc1
inactive: [1] 79.6% | [2] 112% | [3] 131% | [4] 96.5% | [5] 90.4% | [6] 89% | [7] 84.8% | [8] 77.4% | [9] 84.3% | [10] 95.6%

Cc1ccc(-c2cc(-c3cccc4ccccc34)n3c(n2)nc2ccccc23)cc1
inactive: [1] 48% | [2] 73.4% | [3] 46.8% | [4] 53.5% | [5] 48.9% | [6] 60.3% | [7] 40.9% | [8] 43.5% | [9] 56.6% | [10] 77%

COc1ccc([C@H]2c3[nH]c4ccccc4c3C[C@@H]3C(=O)N(C4CCN(Cc5ccccc5)CC4)CC(=O)N23)c(OC)c1
inactive: [1] 48.3% | [2] 43.1% | [3] 83.1% | [4] 83.1% | [5] 75.8% | [6] 48.1% | [7] 73.7% | [8] 87.2% | [9] 58.7% | [10] 85.1%

CCC(=O)Nc1cc(Nc2cc(NC3CC3)n3ncc(C#N)c3n2)ccc1C
active: [3] -9.89%
inactive: [1] 13% | [2] 25.8% | [4] 25.9% | [5] 19.5% | [6] 19.7% | [7] 15.2% | [8] 18.9% | [9] 21.1% | [10] 46.3%

COc1cc(-c2nc(SCc3ccc(C)cc3)[nH]c(=O)c2C#N)ccc1OCc1ccccc1
inactive: [1] 97.9% | [2] 109% | [3] 96.6% | [4] 97.2% | [5] 102% | [6] 107% | [7] 87.8% | [8] 97.8% | [9] 114% | [10] 101%

COc1c([C@@H](CC(C)C)OC(C)=O)ccc2c1C(=O)OCc1cc(C)cc(O)c1O2
active: [7] 8.29%
inactive: [1] 17.3% | [2] 13.5% | [3] 50.6% | [4] 36.3% | [5] 20.1% | [6] 29.8% | [8] 31.3% | [9] 27.5% | [10] 59.1%

CCOC(=O)c1ccc(N/C=C/C(=O)c2ccccc2)cc1
inactive: [1] 86.2% | [2] 103% | [3] 97% | [4] 92.1% | [5] 99.7% | [6] 95.7% | [7] 99.4% | [8] 87.5% | [9] 96.3% | [10] 97.2%

CC1CCc2c(sc3nc(SCC(=O)N/N=C/c4cccc(O)c4O)n(-c4ccccc4)c(=O)c23)C1 (stereo not given)
inactive: [1] 85.6% | [2] 105% | [3] 99.2% | [4] 98.1% | [5] 90.9% | [6] 76.8% | [7] 94.1% | [8] 84% | [9] 60.4% | [10] 78.4%
